Each structure is given as a SMILES string. “And” between values parts separate entries of the source, which are not always exact repeats. Equal entries are not always repeated. In all, about 350,000 compounds went through this assay and about 180 (0.051%) were called active. The sample holds actives, similar compounds and a random draw of the others, so the mix is not that of the screen.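 The calls were made as follows: active = mean replicate inhibition above about 25%, with every replicate also reaching it (limit read from the data, passing the limit was not always enough); inconclusive = only one of those two criteria met; inactive = neither criterion met.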 Some compounds were tested as several samples or in several runs, with calls that do not always agree.

The target of this test is Protein disulfide-isomerase A6 (Homo sapiens) (UniProt Q15084). The experiment in a line: ERp5 (PDIA6) reductase activity blockers – biochemical, turbidity, absorbance 650 nm, single point, primary screen (AID 651711). Conditions: ERp5 insulin aggregation, 90 min, at 9.99 µM, stronger effect = higher value.
Chain of Protein disulfide-isomerase A6 (Homo sapiens) (Q15084 whole entry, looked up): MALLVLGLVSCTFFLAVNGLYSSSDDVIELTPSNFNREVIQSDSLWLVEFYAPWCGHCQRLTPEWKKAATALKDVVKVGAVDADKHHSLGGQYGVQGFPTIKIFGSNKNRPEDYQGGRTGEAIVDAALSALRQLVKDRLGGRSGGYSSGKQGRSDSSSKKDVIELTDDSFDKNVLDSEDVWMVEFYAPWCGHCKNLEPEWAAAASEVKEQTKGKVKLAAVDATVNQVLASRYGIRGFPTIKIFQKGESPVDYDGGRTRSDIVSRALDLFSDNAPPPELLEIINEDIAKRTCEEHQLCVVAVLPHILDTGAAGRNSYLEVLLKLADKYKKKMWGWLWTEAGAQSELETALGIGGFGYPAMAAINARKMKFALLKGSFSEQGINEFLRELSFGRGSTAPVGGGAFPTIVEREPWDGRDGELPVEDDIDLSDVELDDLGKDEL
Consider `Cc1cccc(-c2ccc([C@@H]3[C@H](CO)N4CCCCN(Cc5ccncc5)C[C@@H]34)cc2)c1`, for which the inhibition was 10.1% (inactive).
To `C[C@@H]1CN([C@H](C)CO)C(=O)Cc2cc(NC(=O)Nc3cccc4ccccc34)ccc2O[C@@H]1CN(C)Cc1ccc(C(=O)O)cc1` belongs 2.16% (inactive); to `COc1ccc(S(=O)(=O)Nc2ccc3c(c2)CC(=O)N([C@H](C)CO)C[C@@H](C)[C@@H](CN(C)C(=O)Nc2cccc4ccccc24)O3)cc1`, 11.8% (inactive).
In the case of `COc1ccccc1S(=O)(=O)N1C[C@@H](O)COC[C@H]2O[C@H](CC(=O)O)CC[C@@H]21`, the inhibition was -5.9% (inactive).
For `C[C@@H]1CN([C@@H](C)CO)C(=O)Cc2cc(NC(=O)Nc3cccc4ccccc34)ccc2O[C@@H]1CN(C)CC1CCCCC1`, the inhibition is 3.82% (inactive).
`CO[C@@H](CN(C)C(=O)c1cnccn1)[C@@H](C)CN([C@@H](C)CO)S(=O)(=O)c1ccc(Cl)cc1`: the inhibition was 0.364% (inactive).
Take `C[C@H](CO)N1C[C@H](C)[C@H](CN(C)CC2CCCCC2)Oc2ccc(NC(=O)CCN3CCOCC3)cc2CC1=O`: the inhibition was 0.283% (inactive).
Regarding `CCC(=O)N(C)C[C@H]1[C@H](c2ccc(-c3ccccc3F)cc2)[C@@H](CO)N1C(C)=O`, the inhibition was -0.23% (inactive).
As to `COc1ccc(S(=O)(=O)N2CC[C@@H]3[C@H](CO)Nc4ccc(C#Cc5cccc(OC)c5)cc4[C@@H]32)cc1`, the inhibition was 4.05% (inactive).
As to `C[C@H](CO)N1C[C@H](C)[C@@H](CN(C)Cc2ccc(C(=O)O)cc2)Oc2ccc(NS(=O)(=O)c3cn(C)cn3)cc2CC1=O`, the inhibition was -1.33% (inactive).
Next, `COc1ccc(CN(C)C[C@H]2Oc3c(NC(=O)C4CCCCC4)cccc3C(=O)N([C@@H](C)CO)C[C@H]2C)cc1`: 4.09% (inactive); `Cc1cccc(-c2ccccc2[C@@H]2[C@H](C#N)N(c3ncc(-c4ccccc4)s3)[C@H]2CO)c1`: 5.5% (inactive); `CO[C@@H]1CN(C)C(=O)c2ccc(NC(=O)NC(C)C)cc2OC[C@@H](C)N(Cc2ccc(-c3ccccn3)cc2)C[C@H]1C`: -3.96% (inactive).
Regarding `CO[C@H]1CN(C)C(=O)c2ccc(NC(=O)CC(F)(F)F)cc2OC[C@H](C)N(C(=O)C2CC2)C[C@H]1C`, the inhibition was 3.96% (inactive).
Turning to `C[C@@H]1CN([C@@H](C)CO)C(=O)Cc2cc(NS(=O)(=O)c3cccs3)ccc2O[C@H]1CN(C)S(=O)(=O)c1ccc(F)cc1`, the inhibition was 18.7% (inactive).
Regarding `COCC(=O)Nc1ccc2c(c1)[C@@H]1C[C@H](CC(=O)NCc3ccc(-c4ccccc4)cc3)O[C@H](CO)[C@@H]1O2`, the inhibition was -0.847% (inactive).
For `COc1ccccc1C#Cc1cnc2c(c1)C(=O)N([C@@H](C)CO)C[C@@H](C)[C@@H](CN(C)C(=O)CN(C)C)O2`, the inhibition is -1.98% (inactive).
To `C[C@@H]1CN([C@H](C)CO)C(=O)c2cc(NC(=O)c3ccncc3)ccc2O[C@@H](C)CCCCO[C@@H]1CN(C)CC1CC1` belongs 3.17% (inactive); to `C[C@@H]1CN([C@@H](C)CO)C(=O)c2cccc(NS(=O)(=O)c3ccc(F)cc3)c2O[C@@H]1CN(C)Cc1ccc(C(=O)O)cc1`, 0.602% (inactive); to `O=C1[C@@H](c2ccccc2)[C@@H](c2ccccc2)N1c1ccccc1`, 3.47% (inactive).
As for `Cc1cccc(S(=O)(=O)N(C)C[C@@H]2OCc3cnnn3CCCC(=O)N([C@H](C)CO)C[C@@H]2C)c1`, the inhibition was -3.09% (inactive) and 0.225% (inactive) and -3.77% (inactive).
For `C[C@H]1CN([C@@H](C)CO)S(=O)(=O)c2ccc(C#CCN(C)C)cc2O[C@@H]1CN(C)Cc1ccc(F)cc1`, the inhibition is 3.33% (inactive).
As to `C[C@@H]1CN([C@@H](C)CO)C(=O)Cc2cc(NC(=O)CCN3CCOCC3)ccc2O[C@@H]1CN(C)C(=O)Nc1cccc2ccccc12`, the inhibition is 7.67% (inactive).
Regarding `CCC(=O)N1CC(=O)N2[C@H](CO)[C@@H](c3ccc(-c4ccc(C(=O)N(C)C)cc4)cc3)[C@@H]2C1`, the inhibition was -1.19% (inactive).
Next, `CC(C)NC(=O)N1CC2(C1)[C@H](c1ccccc1)[C@H](CO)N2C(=O)C1CCOCC1`: 0.292% (inactive); `C/C=C/c1ccc2c(c1)O[C@H](CN(C)C(=O)Cc1ccccn1)[C@H](C)CN([C@H](C)CO)S2(=O)=O`: -3.16% (inactive).
As for `O=C(Cc1ccccn1)NCC[C@H]1CC[C@H](NC(=O)Nc2ccc(F)cc2)[C@@H](CO)O1`, the inhibition is -0.166% (inactive).
As to `O=C(Nc1ccccc1)N1CC(=O)N2[C@@H](CO)[C@H](c3ccc(C#CC4CCCC4)cc3)[C@@H]2C1`, the inhibition was 1.6% (inactive).
In the case of `COCC(=O)N[C@@H]1C=C[C@@H](CC(=O)N2CCCCC2)O[C@@H]1CO`, the inhibition was -2.02% (inactive).
Turning to `O=C(C[C@H]1C=C[C@H](NC(=O)Nc2ccc(C(F)(F)F)cc2)[C@@H](CO)O1)NCCN1CCCC1`, the inhibition was 18.1% (inactive).
`C[C@@H]1CN([C@H](C)CO)C(=O)Cc2cc(NC(=O)Cc3cn(C)c4ccccc34)ccc2O[C@@H]1CN(C)Cc1ccc(C(F)(F)F)cc1`: the inhibition was -1.92% (inactive).
To `COc1ccc(C#Cc2cccc(-c3nc(C(=O)O)cc4c3[C@@H](CCO)N(S(=O)C(C)(C)C)C4)c2)cc1OC` (stereo partly specified) belongs -1.96% (inactive).
On to `COc1cccc(C(=O)OCC(=O)c2[nH]c(C)c(C(C)=O)c2C)c1`, for which the inhibition is 27.2% (active).
`COCC#Cc1cnc2c(c1)C(=O)N([C@H](C)CO)C[C@H](C)[C@H](CN(C)C(=O)CCN1CCCCC1)O2`: the inhibition is -2% (inactive).
For the compound `CCNC(=O)[C@H]1[C@H](CO)[C@H]2Cn3c(ccc(/C=C/c4ccccc4)c3=O)[C@@H]1N2C(=O)C1CCC1`, the inhibition is -5.59% (inactive).
For the compound `O=C(N[C@@H]1C=C[C@@H](CC(=O)N2CCOCC2)O[C@H]1CO)c1ccccn1`, the inhibition is 2.34% (inactive).
Turning to `C[C@@H]1CN([C@@H](C)CO)C(=O)c2cc(NS(=O)(=O)c3ccccc3)ccc2O[C@@H]1CN(C)Cc1ccc(C(=O)O)cc1`, the inhibition is -2.81% (inactive).
In the case of `O=S(=O)(c1ccccc1)N1CCCCN2[C@@H](CO)[C@H](c3ccc(C#Cc4cccnc4)cc3)[C@@H]2C1`, the inhibition is -0.401% (inactive).
For the compound `C[C@@H]1CN([C@H](C)CO)C(=O)Cc2cc(NC(=O)CCN3CCOCC3)ccc2O[C@H]1CN(C)CC1CC1`, the inhibition is -3.37% (inactive).
For the compound `Cc1cccc(S(=O)(=O)N(C)C[C@H]2OCc3cnnn3CCCC(=O)N([C@@H](C)CO)C[C@H]2C)c1`, the inhibition is -7.22% (inactive) and 27.4% (active).
On to `COCC(=O)N[C@@H]1C[C@@H]2O[C@@H](CO)CC[C@@H]2O[C@@H]1CCc1ccc(-c2ccccc2)cc1`, for which the inhibition is -0.551% (inactive).
To `COc1ccc2c3c([nH]c2c1)[C@@H](CO)N(Cc1cc(F)ccc1F)CC31CN(C(=O)C2CCC2)C1` belongs 0.016% (inactive); to `O=C(c1cnccn1)N1CC2(C1)[C@H](c1ccccc1)[C@H](CO)N2C(=O)c1ccccc1`, 4.61% (inactive).
Take `COc1ccc(NC(=O)Nc2cccc3c2O[C@@H](CN(C)C(=O)NC(C)C)[C@H](C)CN([C@H](C)CO)C3=O)cc1`: the inhibition was 1.64% (inactive).
Take `C/C=C/c1ccc([C@H]2[C@@H](CO)N(C(=O)C3CC3)[C@@H]2CNC(=O)NC(C)C)cc1`: the inhibition was -0.982% (inactive).
With `Cc1ccc(S(=O)(=O)N(C)C[C@@H]2Oc3ccc(N(C)C)cc3C(=O)N([C@@H](C)CO)C[C@H]2C)cc1`, the inhibition was -2.31% (inactive).
Take `CO[C@H]1CN(C)C(=O)c2ccc(NC(=O)C3CCC3)cc2OC[C@@H](C)N(Cc2ccccn2)C[C@H]1C`: the inhibition is -2.1% (inactive).
With `O=C(C[C@@H]1CC[C@@H]2[C@H](COC[C@H](O)CN2C(=O)Cc2ccccc2)O1)NC1CCC1`, the inhibition is 9.77% (inactive).
For the compound `CCCN1C[C@H](C)[C@@H](OC)CN(C)C(=O)c2cc(NS(=O)(=O)CC)ccc2OC[C@H]1C`, the inhibition was -4.64% (inactive).
To `O=C(CCN1CCCCC1)NCC[C@H]1CC[C@@H](NC(=O)C2CCOCC2)[C@H](CO)O1` belongs -1.07% (inactive); to `C[C@@H]1CN([C@H](C)CO)S(=O)(=O)c2ccc(-c3ccncc3)cc2O[C@H]1CN(C)S(=O)(=O)c1ccccc1F`, -3.02% (inactive); to `O=C(C[C@@H]1C[C@H]2c3cc(NC(=O)NC4CCCC4)ccc3O[C@H]2[C@@H](CO)O1)NC1CCCCC1`, 5.32% (inactive).
On to `COc1cccc(-c2cnc3c(c2)C(=O)N([C@@H](C)CO)C[C@H](C)[C@H](CN(C)C(C)=O)O3)c1`, for which the inhibition is 1.61% (inactive).
`CN1C(=O)c2cc(NC(=O)C3CCCC3)ccc2OC[C@@H]2O[C@@H](CC(=O)NCCc3ccncc3)CC[C@@H]21`: the inhibition is -3.7% (inactive).
Regarding `CO[C@H]1CN(C)C(=O)c2cc(NS(=O)(=O)c3ccccc3)ccc2OC[C@@H](C)N(Cc2nccs2)C[C@@H]1C`, the inhibition is 1% (inactive).
On to `C[C@@H]1CN([C@H](C)CO)C(=O)c2cc(NS(=O)(=O)c3ccc(F)cc3)ccc2O[C@@H]1CN(C)C(=O)Nc1cccc2ccccc12`, for which the inhibition was 13.7% (inactive).
For the compound `CCC(=O)N(C)C[C@@H]1Oc2cc(-c3ccc(OC)cc3)ccc2S(=O)(=O)N([C@@H](C)CO)C[C@H]1C`, the inhibition is 0.0355% (inactive).
In the case of `O=C(C[C@@H]1C[C@@H]2c3cc(NC(=O)c4ccc5c(c4)OCO5)ccc3O[C@@H]2[C@H](CO)O1)NCC1CC1`, the inhibition was -3.55% (inactive).
In the case of `COc1ccc(NC(=O)N(C)C[C@@H]2OCc3ccccc3-c3c(n(C)c4ccccc34)C(=O)N([C@H](C)CO)C[C@H]2C)cc1`, the inhibition is 1.51% (inactive).
Regarding `CC(C)NC(=O)N(C)C[C@H]1OCCCC[C@@H](C)Oc2ccc(NS(C)(=O)=O)cc2C(=O)N([C@H](C)CO)C[C@H]1C`, the inhibition was -1.99% (inactive).
With `C[C@@H]1CCCCO[C@@H](CN(C)Cc2ccccc2)[C@H](C)CN([C@H](C)CO)C(=O)c2cc(NC(=O)Nc3cccc4ccccc34)ccc2O1`, the inhibition was 0.587% (inactive).

For orientation: inhibition means the relative decrease from the control value, in per cent.
